The whole screen tested about 65,000 compounds, of which about 45 (0.07%) were called active. Only a sample is shown. Values without a mark were called inactive. Calls come from the whole dose curve.
test system: Schistosoma mansoni peroxiredoxin 2 (Prx2); test: Schistosoma Mansoni Peroxiredoxins (Prx2); settings: S. mansoni Prx2 activity coupled to TGR/GSH (TGR is thioredoxin glutathione reductase), NADPH fluorescence loss, qHTS
From the text: NIH Molecular Libraries Screening Centers Network [MLSCN]
NIH Chemical Genomics Center [NCGC]
David Williams [Illinois State University]
Schistosoma mansoni, a causative agent of schistosomiasis, resides in the bloodstream of their host up to 30 years without being eliminated by the host immune attack. One proposed survival mechanism is the production of an antioxidant "firewall" that neutralizes the oxidative assault of the host's immune attack. Schistosoma mansoni peroxiredoxins (Prx) are important parasite antioxidant proteins that play a crucial role in redox balance mechanisms. […] First, the proteins are essential for the parasite survival. […] Third, the protein(s) is amenable for study at the molecular level and can be produced in bacteria in large quantities, in soluble and active form. Inhibition of Prx activity was screened in a coupled-enzyme format with reducing equivalents being transferred from NADPH to […] intermediate via thioredoxin/glutathione reductase (TGR)-catalyzed reaction, then from thioredoxin to hydrogen peroxide via Prx-catalyzed electron transfer. A decrease in the fluorescence intensity of NADPH was used to measure the enzyme activity. Purified S. mansoni TGR and Prx were provided by Professor David L. Williams, Illinois State University.
NCGC Assay Protocol Summary:
100 mM phosphate buffer, pH 7.4, 10 mM EDTA, 0.01% Tween-20.
100 uM NADPH/25 nM TGR/700 uM GSH/50 nM Prx2 mixture in columns 1, 2, 5-48. Titration of control potassium antimonyl tartrate (PAT, from 1 mM, then 1:5) pin-transferred to lower half of column 2. Column 1 and upper half of column 2 are neutral (100% activity).
Three uL of reagents were dispensed to 1536-well Greiner black plates. Compounds and controls (20 nL) were transferred via Kalypsys PinTool. The plates were incubated for 15 min at room temperature, and then a 1 uL aliquot of 400 uM NADPH/700 uM GSH was added, immediately followed by a 1uL aliquot of 2.5 mM H2O2 (to start the reaction). The plate was transferred to ViewLux (Perkin-Elmer) High-throughput CCD imager where kinetic measurements (every 30 sec, for a total of 8 min) of NADPH fluorescence were taken using 365 nm excitation/450 nm emission filter set. During dispense, enzyme-containing reagent bottles were kept submerged into 4 deg C water bath to minimize degradation.
Keywords: NIH Roadmap, MLSCN, MLI, MLSMR, David Williams, Peroxyredoxin, Schistosoma mansoni, prx2, prx, , qHTS, NCGC
Potency is the fitted concentration of half-maximal effect.

| Structure (SMILES) | Potency [µM] |
| --- | --- |
| O=C(O)CS(=O)c1ccc2c3c(cccc13)C(=O)c1ccccc1-2 (stereo not drawn) | > 57 |
| CC(C)NC(=O)N1CC[C@@]2(CCCN(C(=O)c3cccn3C)C2)C1 | > 57 |
| COC(=O)N1CCC2(CCCN(c3ccncc3)C2)CC1 | > 57 |
| COCCNc1ncnc2ccc(-c3cccnc3)cc12 | > 57 |
| Cc1nc2cnc(N3CCN(C)CC3)nc2n(C[C@H]2CCCO2)c1=O | > 57 |
| COc1ccc2[nH]cc(CCNc3cc(-c4ccccc4CN(C)C)ncn3)c2c1 | > 57 |
| COc1ccc(CNc2ncncc2-c2ccccc2OC)c(OC)c1 | > 57 |
| COc1ccccc1-c1nc(N2CCN(C)CC2)c2ccccc2n1 | > 57 |
| C[C@]12CC[C@@H]3C(=CCc4cc(O)ccc43)[C@@H]1CCC2=O | > 57 |
| CC(N)=NCc1cccc(CN)c1 | > 57 |
| CN=C(NC#N)NCCSCc1nc[nH]c1C | > 57 |
| ClC(Cl)(Cl)C(N1CCN(c2ccccc2)CC1)N1CCN(c2ccccc2)CC1 | > 57 |
| COc1cccc(Cn2c(=O)cnc3cncnc32)c1 | > 57 |
| Cc1ccc(NC(=O)c2cccc(N(C)C)c2)cc1NC(=O)c1ccc(O)cc1 | > 57 |
| COc1ccc(Oc2ncc3nc(C)c(=O)n(-c4ccccc4)c3n2)cc1 | > 57 |
| CC1=CC(=O)C2=C(C)C[C@H](O)[C@@H]3[C@@H](OC(=O)[C@H]3C)[C@H]12 | > 57 |
| Cc1cnc(CNc2cc(-c3c(C)noc3C)ncn2)cn1 | > 57 |
| COCCn1c(=O)c(-c2cc(F)cc(F)c2)nc2cnc(N3CCNCC3)nc21 | > 57 |
| CCCC(C(=O)OCCN(CC)CC)(c1ccccc1)c1ccccc1 | > 57 |
| O=c1cnc2cnc(Nc3ccccc3)nc2n1Cc1ccc(F)cc1 | > 57 |
| O=C1C(c2ccccn2)=[N+]([O-])c2ccccc21 | > 57 |
| CN(Cc1ccco1)c1ncncc1-c1ccoc1 | > 57 |
| C[C@H]1O[C@@H](CC(=O)O)Cc2c1c(O)c1c(O)cc(-c3cc(=O)c4c(=O)c5c(c(=O)c=4c3=O)C[C@H](CC(=O)O)O[C@@H]5C)c(O)c1c2O | > 57 |
| NS(=O)(=O)c1cc(Cl)c(Cl)c(S(N)(=O)=O)c1 | > 57 |
| CCC(C)(C)N=C(NC#N)Nc1cccnc1 | > 57 |
| COc1ccc(CNc2ncncc2-c2ccccc2C)c(OC)c1 | > 57 |
| Cn1cc(-c2nc3cnc(N4CCNCC4)nc3n(CCc3ccccc3)c2=O)c2ccccc21 | > 57 |
| CN(C)c1ccc(-c2nc(NCCN3CCOCC3)c3ccccc3n2)cc1 | > 57 |
